Laboratory results from PubChem BioAssay (Tox21).
Results filed as inconclusive are left out. The source made the active and inactive calls. Unless noted, the call rests on the fitted dose curve; in most records, active means well fitted curve in the direction sought with a large enough effect in the repeat runs; inconclusive means weak or mixed curves; inactive means no such curve, though single readings can be large; an effect the other way counts as inactive or inconclusive.

Key:
[1] = qHTS assay to identify small molecule antagonists of the thyroid receptor (TR) signaling pathway - cell viability counter screen (AID 743064); further: nearly all actives have a fitted effect of over 50% in size
Outline: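 Counter screen for cytotoxicity: compound plus T3 (1 nM final) on GH3.TRE-Luc cells, 23.5 h at 37 °C, then fluorescence viability readout with CellTiter-Fluor.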

[2] = qHTS assay to identify small molecule antagonists of the thyroid receptor (TR) signaling pathway (AID 743065); further: series mostly up to about 70 µM; nearly all actives have a fitted effect of over 55% in size
Outline: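 GH3.TRE-Luc rat pituitary cells (two TREs driving luciferase) were dosed with compound, then stimulated with 1 nM T3 (final) for 23.5 h at 37 C. ONE-Glo luminescence was the read-out, with CellTiter-Fluor fluorescence as the cytotoxicity counter-screen.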

[3] = test system: thyroid hormone receptor (rat, GH3 cells); assay: qHTS assay to identify small molecule agonists of the thyroid receptor (TR) signaling pathway (AID 743066; calls by dose curve)
[4] = target: Estrogen receptor (Homo sapiens) (UniProt P03372); assay: qHTS assay to identify small molecule antagonists of the estrogen receptor alpha (ER-alpha) signaling pathway (AID 743069; active means well fitted curve in the direction sought with a large enough effect in the signal ratio in the repeat runs, not every such curve was filed as active; the % refers to the signal ratio)
Chain of Estrogen receptor (Homo sapiens) (P03372 whole entry, looked up): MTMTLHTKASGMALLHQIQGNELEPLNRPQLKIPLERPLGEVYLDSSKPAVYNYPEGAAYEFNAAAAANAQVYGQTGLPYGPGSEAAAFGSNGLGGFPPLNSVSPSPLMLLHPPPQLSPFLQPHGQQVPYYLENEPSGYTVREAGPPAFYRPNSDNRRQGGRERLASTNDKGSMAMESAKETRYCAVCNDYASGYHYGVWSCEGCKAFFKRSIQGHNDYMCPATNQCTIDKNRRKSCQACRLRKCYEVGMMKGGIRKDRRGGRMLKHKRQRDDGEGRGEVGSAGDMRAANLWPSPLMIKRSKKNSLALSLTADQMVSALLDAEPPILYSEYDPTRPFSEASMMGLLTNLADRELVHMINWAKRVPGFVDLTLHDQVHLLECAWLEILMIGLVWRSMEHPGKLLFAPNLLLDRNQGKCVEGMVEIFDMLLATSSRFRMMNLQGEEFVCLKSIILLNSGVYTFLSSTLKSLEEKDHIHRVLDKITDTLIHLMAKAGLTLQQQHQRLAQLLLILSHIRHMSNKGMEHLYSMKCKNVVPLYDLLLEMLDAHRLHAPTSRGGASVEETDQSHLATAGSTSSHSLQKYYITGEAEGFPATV
Outline: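 Beta-lactamase FRET fluorescence is read after 2 hr at room temperature with LiveBLAzer B/G substrate. Before that, ER-alpha-bla HEK293 cells sit 4 hr after plating, then receive compound plus 17beta-estradiol and incubate 18 hr at 37C.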

[5] = qHTS assay to identify small molecule antagonists of the estrogen receptor alpha (ER-alpha) signaling pathway - cell viability counter screen (AID 743074; calls by dose curve;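 further: HEK293 cells carrying ER-alpha-UAS-bla reporter stimulated with 17beta-estradiol; nearly all actives have a fitted effect of over 45% in size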)
[6] = target: Estrogen receptor (Homo sapiens) (UniProt P03372); assay: qHTS assay to identify small molecule agonists of the estrogen receptor alpha (ER-alpha) signaling pathway (AID 743075; calls by dose curve;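 further: HEK293 GripTite cells with ER-alpha and UAS-driven beta-lactamase reporter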)
[7] = target: Estrogen receptor (Homo sapiens) (UniProt P03372); assay: qHTS assay to identify small molecule agonists of the estrogen receptor alpha (ER-alpha) signaling pathway using the BG1 cell line (AID 743079); further: nearly all actives have a fitted effect of over 20% in size
[8] = qHTS assay to identify small molecule antagonists of the estrogen receptor alpha (ER-alpha) signaling pathway using the BG1 cell line (AID 743080; calls by dose curve;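 further: BG1 cells stimulated with 17beta-estradiol alongside compound; series mostly up to about 70 µM; nearly all actives have a fitted effect of over 25% in size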)
Outline: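 Luminescence from a 4×ERE-luciferase reporter in BG1-Luc-4E2 cells served as read-out. Cells, pre-cultured 5 days in stripped-serum phenol-red-free medium, were exposed to compound with 17beta-estradiol co-stimulation for 21.5 h at 37 C.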

[9] = qHTS assay to identify small molecule antagonists of the estrogen receptor alpha (ER-alpha) signaling pathway using the BG1 cell line - cell viability counter screen (AID 743081);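 further: compound given together with 17beta-estradiol as the ER stimulus; series mostly up to about 70 µM; nearly all actives have a fitted effect of over 45% in size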
Aromatase (Homo sapiens) = Aromatase (Homo sapiens) (UniProt P11511); assay: qHTS assay to identify aromatase inhibitors (AID 743083); further: series mostly up to about 70 µM; nearly all actives have a fitted effect of over 55% in size
Chain of Aromatase (Homo sapiens) (P11511 whole entry, looked up): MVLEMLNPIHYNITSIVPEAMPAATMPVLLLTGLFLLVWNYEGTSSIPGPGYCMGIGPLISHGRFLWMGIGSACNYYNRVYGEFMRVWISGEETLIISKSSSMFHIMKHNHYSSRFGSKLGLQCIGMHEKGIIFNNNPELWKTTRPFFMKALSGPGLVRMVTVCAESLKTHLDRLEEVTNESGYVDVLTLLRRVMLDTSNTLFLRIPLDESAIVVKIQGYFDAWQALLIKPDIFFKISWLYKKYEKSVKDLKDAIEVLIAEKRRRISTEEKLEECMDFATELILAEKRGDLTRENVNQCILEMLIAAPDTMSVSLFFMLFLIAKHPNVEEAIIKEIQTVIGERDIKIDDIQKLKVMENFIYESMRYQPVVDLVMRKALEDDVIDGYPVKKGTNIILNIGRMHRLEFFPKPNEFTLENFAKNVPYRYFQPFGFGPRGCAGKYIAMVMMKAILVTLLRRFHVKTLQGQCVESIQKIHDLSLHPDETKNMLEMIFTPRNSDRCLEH

[10] = qHTS assay to identify aromatase inhibitors - cell viability counter screen (AID 743084);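 further: cells stimulated with testosterone during compound exposure; nearly all actives have a fitted effect of over 55% in size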
[11] = target: Aryl hydrocarbon receptor (Homo sapiens) (UniProt P35869); assay: qHTS assay to identify small molecule that activate the aryl hydrocarbon receptor (AhR) signaling pathway (AID 743085);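 further: HG2L7.5c1 human HepG2 liver cells with stably integrated DRE-driven firefly reporter; series mostly up to about 70 µM; nearly all actives have a fitted effect of over 15% in size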
Chain of Aryl hydrocarbon receptor (Homo sapiens) (P35869 whole entry, looked up): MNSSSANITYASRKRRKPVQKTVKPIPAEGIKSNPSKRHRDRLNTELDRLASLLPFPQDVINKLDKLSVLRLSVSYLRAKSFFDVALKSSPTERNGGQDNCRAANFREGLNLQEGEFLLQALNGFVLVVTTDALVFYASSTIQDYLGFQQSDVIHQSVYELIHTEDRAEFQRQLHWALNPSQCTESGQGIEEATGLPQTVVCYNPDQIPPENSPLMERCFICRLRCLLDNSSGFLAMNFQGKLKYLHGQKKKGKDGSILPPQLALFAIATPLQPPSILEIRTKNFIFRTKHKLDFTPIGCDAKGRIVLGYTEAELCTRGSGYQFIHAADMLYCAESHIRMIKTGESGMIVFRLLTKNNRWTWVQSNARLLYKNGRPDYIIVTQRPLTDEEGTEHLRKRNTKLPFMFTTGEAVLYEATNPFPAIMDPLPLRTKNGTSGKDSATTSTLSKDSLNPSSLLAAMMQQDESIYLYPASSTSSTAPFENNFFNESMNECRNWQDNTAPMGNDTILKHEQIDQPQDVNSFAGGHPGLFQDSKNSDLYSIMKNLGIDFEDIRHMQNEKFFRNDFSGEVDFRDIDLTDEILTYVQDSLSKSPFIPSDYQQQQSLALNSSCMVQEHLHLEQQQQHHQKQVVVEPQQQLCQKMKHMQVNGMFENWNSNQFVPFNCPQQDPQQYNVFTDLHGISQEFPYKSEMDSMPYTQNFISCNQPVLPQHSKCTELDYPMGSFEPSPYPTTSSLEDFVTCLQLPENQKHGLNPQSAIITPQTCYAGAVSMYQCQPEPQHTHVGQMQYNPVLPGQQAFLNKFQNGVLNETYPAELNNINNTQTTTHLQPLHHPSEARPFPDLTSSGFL
Outline: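 Measured in HG2L7.5c1 cells: CellTiter-Fluor signal (30 min incubation, 37C) for viability, then luciferase luminescence (30 min, room temperature). Compound contact time was 24 h at 37C, following a 5 h pre-incubation.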

[12] = qHTS assay to identify small molecule that activate the aryl hydrocarbon receptor (AhR) signaling pathway - cell viability counter screen (AID 743086);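 further: HepG2 liver cells carrying the AhR DRE luciferase reporter; series mostly up to about 70 µM; nearly all actives have a fitted effect of over 45% in size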
Outline: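 HepG2-AhR-luc (HG2L7.5c1) cells, 4000/well, treated 24 h at 37 C with compound; viability measured as CellTiter-Fluor fluorescence after 30 min in the same wells as the luciferase read.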

[13] = target: Peroxisome proliferator-activated receptor gamma (Homo sapiens) (UniProt P37231); assay: qHTS assay to identify small molecule agonists of the peroxisome proliferator-activated receptor gamma (PPARg) signaling pathway (AID 743094; active means well fitted activation curve with a large enough effect in the signal ratio in the repeat runs, not every such curve was filed as active; the % refers to the signal ratio)
Chain of Peroxisome proliferator-activated receptor gamma (Homo sapiens) (P37231 whole entry, looked up): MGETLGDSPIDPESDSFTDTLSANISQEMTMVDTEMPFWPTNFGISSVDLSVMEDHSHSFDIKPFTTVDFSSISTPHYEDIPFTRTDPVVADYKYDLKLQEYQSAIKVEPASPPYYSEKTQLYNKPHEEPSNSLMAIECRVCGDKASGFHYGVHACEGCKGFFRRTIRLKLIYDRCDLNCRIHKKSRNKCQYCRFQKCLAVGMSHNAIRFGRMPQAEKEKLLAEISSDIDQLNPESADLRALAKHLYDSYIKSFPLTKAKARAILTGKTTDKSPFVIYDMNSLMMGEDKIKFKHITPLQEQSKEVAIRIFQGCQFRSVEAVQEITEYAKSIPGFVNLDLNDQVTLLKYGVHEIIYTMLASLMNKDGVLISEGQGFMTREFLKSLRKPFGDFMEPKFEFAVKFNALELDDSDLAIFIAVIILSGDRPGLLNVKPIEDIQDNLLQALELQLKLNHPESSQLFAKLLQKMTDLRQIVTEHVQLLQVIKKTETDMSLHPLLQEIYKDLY
Outline: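 HEK293H PPARg-bla cells, 5 h settle at 37C/5% CO2; compound (DMSO) 17 h, 37C; B/G FRET substrate 1 h RT; fluorescence intensity read-out. qHTS format.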

[14] = target: Peroxisome proliferator-activated receptor gamma (Homo sapiens) (UniProt P37231); assay: qHTS assay to identify small molecule antagonists of the peroxisome proliferator-activated receptor gamma (PPARg) signaling pathway (AID 743191; calls by dose curve; further: series mostly up to about 63 µM; nearly all actives have a fitted effect of over 30% in size)
Outline: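 GeneBLAzer PPARg UAS-bla HEK293H cells, 5 h post-plating, exposed to compounds 17 h at 37C. LiveBLAzer B/G FRET substrate added for 1 h at room temperature; beta-lactamase reporter read by fluorescence intensity.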

[15] = qHTS assay to identify small molecule antagonists of the peroxisome proliferator-activated receptor gamma (PPARg) signaling pathway - cell viability counter screen (AID 743194); further: nearly all actives have a fitted effect of over 55% in size
Outline: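 Cytotoxicity counter screen in PPARg-bla HEK293H cells, same wells as reporter assay. Compounds plus 50 nM rosiglitazone (final) for 17 h at 37 C, then viability read by CellTiter-Glo luminescence.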

[16] = qHTS assay for small molecule agonists of the antioxidant response element (ARE) signaling pathway - cell viability counter screen (AID 743203; calls by dose curve; further: nearly all actives have a fitted effect of over 55% in size)
Outline: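 Luminescence read-out (CellTiter-Glo, 30 min at room temperature) measured cell viability in the same wells as the ARE beta-lactamase reporter. HepG2 ARE-bla cells were treated with compounds for 16 hrs at 37C/5% CO2.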

[17] = qHTS assay for small molecule activators of the heat shock response signaling pathway - cell viability counter screen (AID 743209); further: nearly all actives have a fitted effect of over 50% in size
Outline: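 HSE-bla HeLa; 1500 cells/well; overnight 37 C, 5% CO2; compound 5 h 37 C; LiveBLAzer B/G substrate 2.5 h RT; CellTiter-Glo 30 min RT; luminescence.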

[18] = qHTS assay for small molecule activators of the heat shock response signaling pathway (AID 743210; active means well fitted activation curve with a large enough effect in the signal ratio in the repeat runs, with a control signal flat, not every such curve was filed as active; the % refers to the signal ratio;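 further: HeLa cells with beta-lactamase reporter driven by heat shock elements; series mostly up to about 63 µM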)
Outline: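 Beta-lactamase reporter read-out: FRET substrate fluorescence after 2.5 h at RT, following 5 h compound treatment at 37 C of HeLa cells carrying HSE-driven bla reporter; quantitative HTS format.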

[19] = qHTS assay for small molecule agonists of the antioxidant response element (ARE) signaling pathway (AID 743202; active means well fitted activation curve with a large enough effect in the signal ratio in the repeat runs, not every such curve was filed as active; the % refers to the signal ratio)
Outline: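 HepG2 ARE-bla reporter line, 2,000 cells/well; 5 h preincubation 37 C/5% CO2; compound (DMSO) 16 h 37 C; B/G FRET substrate 2 h RT; fluorescence intensity.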

Measured: Potency

CCCc1cc(C(N)=S)ccn1
not listed: [19]
inactive: all other assays above

COCCCOCCCOC
not listed: [14] | [19]
inactive: all other assays above

O=C[C@H](O)[C@@H](O)[C@H](O)[C@H](O)CO
not listed: [14] | [17]
inactive: all other assays above

CCSC(=O)N(CC(C)C)CC(C)C
not listed: [14] | [19]
inactive: all other assays above

Cc1cc(O)cc2c1O[C@](C)(CCC[C@H](C)CCC[C@H](C)CCCC(C)C)CC2
not listed: [11] | [14] | [19]
inactive: all other assays above

OCCCC1CCCCC1
not listed: [13] | [14] | [19]
inactive: all other assays above

NC(=O)Nc1ccccc1
not listed: [13] | [14] | [15]
inactive: all other assays above

C=CCS(=O)(=O)O
not listed: [11]
inactive: all other assays above
